Compound activity: PubChem BioAssay, National Center for Advancing Translational Sciences (NCATS)
This is a sample that favours compounds with a hit; in the whole collection about 8% have one here.
HCMV inh: qHTS Assay for inhibitors of the human cytomegalovirus (HCMV). AID 1259415, 2018. HFF cells, HCMV-luciferase reporter, 72 h; stronger effect = lower value. actives 4.5% (n = 410,000). activity change, negative = inhibition, % at 57.5 µM; in the data active = activity change below about -60%; inconclusive = no clear call, values can overlap the other calls; inactive = above about -39%
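HFF cells seeded 16 h at 37C, treated with compounds, infected with luciferase-reporter HCMV at MOI 1 PFU/cell; luciferase read at 72 h post infection, normalized to buffer-only and Salinomycin controls.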
SARS PLpro yeast: qHTS of Yeast-based Assay for SARS-CoV PLP; S. cerevisiae expressing SARS-CoV PLpro, growth rescue; Potency, µM (highest dose often 32.9 µM), usual class: activators; actives 0.19% (n = 330,000); AID 485353, 2010; calls by dose curve; note: nearly all actives have a fitted effect of over 55% in size
Marburg entry inh: qHTS for inhibitors of binding or entry into cells for Marburg Virus. AID 540276, 2011. Potency, µM (doses to about 37.8 µM), actives largely listed as inhibitors. Marburg virus pseudotyped entry inhibition, cell reporter. actives 1.8% (n = 300,000); calls by dose curve; tested in HEK293 cells
LASV entry inh: qHTS for Inhibitors of binding or entry into cells for Lassa Virus. Lassa virus pseudotype entry inhibition, cell reporter. Potency, µM (highest dose often 37.9 µM), most hits filed as inhibitors. actives 1.2% (n = 300,000). AID 540256, 2011; calls by dose curve; tested in HEK293 cells; note: nearly all actives have a fitted effect of over 50% in size
HCV inh: qHTS Assay for Inhibitors of Hepatitis C Virus (HCV) | actives 3.4% (n = 340,000) | Potency, µM (top dose mostly 41.8 µM), hits mostly inhibitors | AID 651820, 2012 | Huh7.5.1 HCVcc-Cre infection, luciferase reporter, 44 h; active = well fitted inhibition curve with a large enough effect; inconclusive = small, poorly fitted or top-dose-only effect, or another doubt; inactive = no such curve, though single readings can be large or run the other way
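Seed cells (1,000/well) for 4 h; treat with compound and infect with HCVcc-Cre, moi about 0.5. Incubate 44 h, then detect luciferase activity.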
FMDV antiviral: High Throughput Screening for Foot and Mouth Disease Virus Antivirals; actives 1.2% (n = 410,000); AID 1159524, 2015; FMDV antiviral cell-based qHTS; Potency, µM (doses to about 57.9 µM), usual class: inhibitors; calls by dose curve; tested in HEK293T cells; note: read-out not given here; nearly all actives have a fitted effect of over 45% in size
Numbers stand for hits; ! = a repeat was not active.

Results for COCCN(C(=O)Cc1cccs1)C(C(=O)NC1CCCC1)c1cc(OC)c(OC)c(OC)c1 (stereo not given) ?
HCMV inh: inactive; SARS PLpro yeast: inactive; Marburg entry inh: inactive; LASV entry inh: inactive; HCV inh: inactive; FMDV antiviral: inactive

Results for Clc1cccc(-c2cccc3nccn23)c1Cl ?
HCMV inh: -79.3; FMDV antiviral: inactive

What do the screens show for `O=C(NCCc1ccc(F)cc1)Nc1ccccc1Cl`?
HCMV inh: -63; SARS PLpro yeast: inactive; Marburg entry inh: inactive; LASV entry inh: inactive; HCV inh: inactive; FMDV antiviral: inactive

What do the screens show for `O=C(NCc1ccccc1Cl)c1ccc(-n2cnc3cccnc32)cc1`?
HCMV inh: -93.7; LASV entry inh: inactive; FMDV antiviral: inactive

What do the screens show for `COc1ccccc1CCn1c(=O)c(-c2cccc(F)c2)nc2cncnc21`?
FMDV antiviral: inactive

How did CC1Cc2ccccc2N1C(=O)c1ccc(N2CCCCC2)c([N+](=O)[O-])c1 (stereo not given) do in these assays?
HCMV inh: inactive; SARS PLpro yeast: inactive; Marburg entry inh: inactive; LASV entry inh: inconclusive; HCV inh: inactive; FMDV antiviral: inactive

How did Cc1cccc(Oc2coc3cc(OCC(=O)NC4CCCCC4)ccc3c2=O)c1 do in these assays?
HCMV inh: inactive; Marburg entry inh: inactive; LASV entry inh: inactive; FMDV antiviral: inconclusive

What do the screens show for `CCOC(=O)CN1C(=O)C(Sc2n[nH]c(-c3cccc(C)c3)n2)CCc2ccccc21` (stereo not given)?
HCMV inh: inactive; SARS PLpro yeast: inactive; Marburg entry inh: inconclusive; LASV entry inh: inactive; HCV inh: inactive; FMDV antiviral: inconclusive

How did Cc1c(C(=O)NCc2ccc3c(c2)OCO3)sc(=O)n1Cc1ccc(S(=O)(=O)N(C)C)cc1 do in these assays?
HCMV inh: inactive; FMDV antiviral: inconclusive

Results for Cc1ccc(C23CC4CC(CC(CC(=O)N5CCOCC5)(C4)C2)C3)cc1 ?
HCMV inh: inactive; SARS PLpro yeast: inactive; Marburg entry inh: inconclusive; LASV entry inh: 8.2µM; HCV inh: inconclusive; FMDV antiviral: inconclusive

Results for COc1ccc(Cl)cc1NC(=S)NN1CCOCC1 ?
HCMV inh: inconclusive; SARS PLpro yeast: inactive; Marburg entry inh: inactive; LASV entry inh: inactive; HCV inh: inactive; FMDV antiviral: inactive

Results for COc1cccc(C(=O)Nc2ccccc2C(=O)OCc2cc(=O)n3nc(C4CC4)sc3n2)c1 ?
HCMV inh: inactive; LASV entry inh: inactive; FMDV antiviral: inactive

What do the screens show for `O=C(Cc1ccc(Br)cc1)NC1CCCc2ccccc21` (stereo not given)?
HCMV inh: inactive; SARS PLpro yeast: inactive; Marburg entry inh: inconclusive; LASV entry inh: inconclusive; HCV inh: inactive; FMDV antiviral: inactive

How did O=C(Cn1cnc2cc([N+](=O)[O-])ccc2c1=O)N1CCN(S(=O)(=O)c2ccccc2)CC1 do in these assays?
HCMV inh: inactive; SARS PLpro yeast: inactive; Marburg entry inh: inconclusive; LASV entry inh: inactive; HCV inh: inactive; FMDV antiviral: inactive

What do the screens show for `O=C(c1ccc(-c2nc3ccccc3s2)s1)N1CCOCC1`?
HCMV inh: -71.5; SARS PLpro yeast: inactive; Marburg entry inh: inconclusive; LASV entry inh: 3.55µM; HCV inh: inconclusive; FMDV antiviral: 8.91µM

Results for CCCCCC1CCC(c2n[nH]c(=S)n2C)CC1 (stereo not given) ?
HCMV inh: -82.3; SARS PLpro yeast: inactive; Marburg entry inh: inconclusive; LASV entry inh: inconclusive; HCV inh: inactive; FMDV antiviral: inactive

What do the screens show for `Cc1cc(N)n2ncc(-c3ccc(Cl)cc3)c2n1`?
HCMV inh: inactive; SARS PLpro yeast: inactive; Marburg entry inh: inconclusive; LASV entry inh: inactive; HCV inh: inconclusive; FMDV antiviral: inactive

What do the screens show for `N#C/C(=N/Nc1ccc(OC(F)(F)F)cc1)C(N)=S`?
HCMV inh: -98.4; SARS PLpro yeast: inactive; HCV inh: inconclusive; FMDV antiviral: inactive
